Experimental data taken from PubChem BioAssay AID1159580 (chemical genetic matrix, 2015).
Several values for one entry are separate records, joined by “and”; a condition that tells them apart may be missing. Equal values may be shown once. In all, about 5,500 compounds went through this assay and about 2,000 (36%) were called active. About 18% were inconclusive and are not listed. No stated cut-off is given here; in the data, active means normalized growth mostly below about 0.91 (no sharp cut-off); inconclusive means no clear call, values can overlap the other calls; inactive means mostly above about 0.92. The list shows a part of the results.

Test: chemical genetic growth profiling, strain panel (AID 1159580);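 further: tested at 20 µM; growth read once vehicle control cultures reached saturation at 30 °C; 1 = growth at the plate median or of vehicle wells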
Details: S. cerevisiae deletion strains, growth OD

Measured: normalized growth

Cc1cc(C(C)(C)C)c(O)c(C(C)(C)C)c1
inactive: locus YAL013W, strain DEP1, stronger effect = lower value 0.985 | locus YAL021C, strain ccr4, stronger effect = lower value 1.04 | locus YAL026C, strain drs2, stronger effect = lower value 0.956 | locus YAL030W, strain snc1, stronger effect = lower value 0.99 | locus YBL061C, strain skt5, stronger effect = lower value 0.943 | locus YBR009C, strain hhf1, stronger effect = lower value 0.91 | locus YBR021W, strain FUR4, stronger effect = lower value 0.997 | locus YBR023C, strain chs3, stronger effect = lower value 0.984 | locus YBR171W, strain sec66, stronger effect = lower value 0.979 | locus YBR229C, strain ROT2, stronger effect = lower value 0.964 | locus YBR231C, strain swc5, stronger effect = lower value 0.921 | locus YBR279W, strain paf1, stronger effect = lower value 0.996 | locus YCL011C, strain gbp2, stronger effect = lower value 0.917 | locus YCL016C, strain dcc1, stronger effect = lower value 0.983 | locus YCL029C, strain bik1, stronger effect = lower value 0.983 | locus YCL061C, strain MRC1, stronger effect = lower value 0.991 | locus YCL069W, strain vba3, stronger effect = lower value 0.99 | locus YCR088W, strain abp1, stronger effect = lower value 0.976 | locus YDL005C, strain med2, stronger effect = lower value 0.975 | locus YDL035C, strain GPR1, stronger effect = lower value 0.947 | locus YDL040C, strain nat1, stronger effect = lower value 0.978 | locus YDL074C, strain BRE1, stronger effect = lower value 0.816 | locus YDL101C, strain DUN1, stronger effect = lower value 0.96 | locus YDL134C, strain PPH21, stronger effect = lower value 0.972 | locus YDL185W, strain tfp1, stronger effect = lower value 0.962 | locus YDL192W, strain arf1, stronger effect = lower value 0.969 | locus YDR001C, strain nth1, stronger effect = lower value 0.978 | locus YDR069C, strain doa4, stronger effect = lower value 0.963 | locus YDR101C, strain arx1, stronger effect = lower value 0.977 | locus YDR137W, strain rgp1, stronger effect = lower value 0.965 | locus YDR150W, strain NUM1, stronger effect = lower value 0.975 | locus YDR159W, strain sac3, stronger effect = lower value 0.959 | locus YDR162C, strain NBP2, stronger effect = lower value 0.859 | locus YDR297W, strain sur2, stronger effect = lower value 0.983 | locus YDR318W, strain mcm21, stronger effect = lower value 0.984 | locus YDR334W, strain swr1, stronger effect = lower value 0.966 | locus YDR335W, strain msn5, stronger effect = lower value 0.989 | locus YDR388W, stronger effect = lower value 0.994 | locus YDR392W, strain spt3, stronger effect = lower value 0.937 | locus YDR502C, strain sam2, stronger effect = lower value 0.952 | locus YEL003W, strain gim4, stronger effect = lower value 0.967 | locus YEL037C, strain rad23, stronger effect = lower value 0.976 | locus YEL061C, strain CIN8 (second series), stronger effect = lower value 0.976 | locus YEL061C, strain CIN8, stronger effect = lower value 0.983 | locus YER015W, strain faa2, stronger effect = lower value 0.937 | locus YER016W, strain bim1, stronger effect = lower value 0.984 | locus YER110C, stronger effect = lower value 1 | locus YER111C, strain swi4, stronger effect = lower value 0.982 | locus YER155C, strain BEM2 (second series), stronger effect = lower value 0.949 | locus YER155C, strain BEM2, stronger effect = lower value 0.986 | locus YER167W, strain BCK2, stronger effect = lower value 0.963 | locus YFR010W, strain ubp6, stronger effect = lower value 0.956 | locus YGL078C, strain dbp3, stronger effect = lower value 0.962 | locus YGL086W, strain mad1, stronger effect = lower value 1 | locus YGL167C, strain pmr1, stronger effect = lower value 0.991 | locus YGL173C, strain kem1, stronger effect = lower value 0.957 | locus YGL227W, strain vid30, stronger effect = lower value 0.989 | locus YGL240W, strain doc1, stronger effect = lower value 0.938 | locus YGL248W, strain PDE1, stronger effect = lower value 0.965 | locus YGL253W, strain hxk2, stronger effect = lower value 0.96 | locus YGR078C, strain PAC10, stronger effect = lower value 0.93 | locus YGR135W, strain pre9, stronger effect = lower value 0.928 | locus YGR229C, strain SMI1, stronger effect = lower value 0.86 | locus YGR252W, strain gcn5, stronger effect = lower value 1.03 | locus YHR013C, strain ard1, stronger effect = lower value 1.1 | locus YHR027C, strain rpn1, stronger effect = lower value 0.955 | locus YHR030C, strain SLT2, stronger effect = lower value 0.996 and 0.877 | locus YHR079C, strain IRE1 (second series), stronger effect = lower value 0.963 | locus YHR079C, strain IRE1, stronger effect = lower value 0.918 | locus YHR094C, strain hxt1, stronger effect = lower value 1 | locus YHR129C, strain ARP1, stronger effect = lower value 0.978 | locus YHR142W, strain chs7, stronger effect = lower value 0.961 | locus YHR200W, strain rpn10, stronger effect = lower value 1 | locus YIL066C, strain RNR3, stronger effect = lower value 0.934 | locus YIL073C, strain SPO22, stronger effect = lower value 0.929 | locus YIL125W, strain kgd1, stronger effect = lower value 0.967 | locus YIR030C, strain dcg1, stronger effect = lower value 0.998 | locus YJL092W, strain hpr5, stronger effect = lower value 0.984 | locus YJL095W, strain BCK1 (second series), stronger effect = lower value 0.979 | locus YJL095W, strain BCK1, stronger effect = lower value 0.903 and 0.934 | locus YJL115W, strain asf1, stronger effect = lower value 0.983 | locus YJL129C, strain trk1, stronger effect = lower value 0.953 | locus YJL134W, strain LCB3, stronger effect = lower value 1 | locus YJL154C, strain vps35, stronger effect = lower value 0.984 | locus YJL164C, strain tpk1, stronger effect = lower value 0.95 | locus YJL166W, strain qcr8, stronger effect = lower value 0.951 | locus YJL168C, strain set2, stronger effect = lower value 0.996 | locus YJL187C, strain SWE1 (second series), stronger effect = lower value 0.886 | locus YJR043C, strain POL32, stronger effect = lower value 0.97 | locus YJR066W, strain TOR1, stronger effect = lower value 0.942
active: locus YDR195W, strain ref2 0.845
